An excerpt weighted towards active compounds, which were near 2.3% of everything screened.
A549 viability = kills or reduces viability of A549 cells in Nrf2 counter-screen; A549 ARE-Fluc cells, CellTiter-Fluor viability, 18-24 h; Potency, µM (top dose mostly 46 µM), usual class: inhibitors; actives 0.16% (n = 390,000)
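Cytotoxicity counterscreen: CellTiter-Fluor fluorescence was measured in A549 ARE_Fluc cells after 18-24 h of compound exposure in a concentration series. The subsequent BugLite luminescent read reports ARE-luciferase activity.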
Rango release inh = inhibition of RanGTP-driven Rango-importin beta dissociation | O95149+P62826 | Biochemical FRET Rango-importin beta, RanGTP-induced dissociation | Potency, µM (highest dose often 46.1 µM) | actives 0.071% (n = 340,000); calls by dose curve; note: nearly all actives have a fitted effect of over 45% in size
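Rango (0.1 uM)–importin beta (0.25 uM) complex; RanGTP-RCC1 trigger; 45 min RT; CFP/YFP FRET read.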
Nrf2 inh = inhibitors of Nrf2 signaling; A549 ARE-Fluc reporter, luciferase luminescence, 18-24 h; Potency, µM (series often up to 46 µM), usual class: inhibitors; actives 2.1% (n = 360,000); AID 504444; note: nearly all actives have a fitted effect of over 60% in size
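A549 ARE_Fluc cells (5000/well, 5% FBS OPTI-MEM) pre-incubated 2 h, then treated with compounds 18-24 h at 37C/5% CO2 in concentration-response. CellTiter-Fluor viability read first; BugLite luciferase luminescence after 15 min at room temperature gives Nrf2 activity.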
Rango-impB inh = inhibitors of Rango-importin beta complex formation. Q14974. Rango CFP/YFP FRET sensor + importin beta, 45 min. Potency, µM (top dose mostly 92.2 µM). actives 0.031% (n = 340,000). AID 540263; calls by dose curve; note: nearly all actives have a fitted effect of over 15% in size
Target sequence (Q14974 whole entry, looked up): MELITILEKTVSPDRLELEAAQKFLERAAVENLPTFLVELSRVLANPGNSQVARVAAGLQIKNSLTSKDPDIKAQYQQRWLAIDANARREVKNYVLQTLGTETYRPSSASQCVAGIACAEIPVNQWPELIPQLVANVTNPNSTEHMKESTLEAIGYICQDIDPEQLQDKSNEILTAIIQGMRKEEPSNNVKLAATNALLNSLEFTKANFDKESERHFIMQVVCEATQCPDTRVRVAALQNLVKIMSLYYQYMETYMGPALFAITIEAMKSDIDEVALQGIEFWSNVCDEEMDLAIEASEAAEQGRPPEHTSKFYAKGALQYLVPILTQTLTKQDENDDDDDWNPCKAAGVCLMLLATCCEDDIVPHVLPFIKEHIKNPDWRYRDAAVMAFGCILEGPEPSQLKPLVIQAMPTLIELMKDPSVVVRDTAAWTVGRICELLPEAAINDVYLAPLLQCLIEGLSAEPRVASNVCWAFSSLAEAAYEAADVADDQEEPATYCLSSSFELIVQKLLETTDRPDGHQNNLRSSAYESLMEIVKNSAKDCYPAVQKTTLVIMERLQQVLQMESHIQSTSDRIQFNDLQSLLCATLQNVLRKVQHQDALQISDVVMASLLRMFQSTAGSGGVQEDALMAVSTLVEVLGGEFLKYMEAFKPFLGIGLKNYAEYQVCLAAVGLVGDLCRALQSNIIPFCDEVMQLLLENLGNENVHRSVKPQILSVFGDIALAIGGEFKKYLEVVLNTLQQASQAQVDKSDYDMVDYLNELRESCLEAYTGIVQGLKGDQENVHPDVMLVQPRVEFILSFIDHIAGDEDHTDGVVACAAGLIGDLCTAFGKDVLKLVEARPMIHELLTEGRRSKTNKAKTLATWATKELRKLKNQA
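Inhibition scored from the CFP 486 nm/YFP 530 nm FRET ratio 45 min after adding 0.125 microM importin beta to 50 nM Rango biosensor preincubated 5 min with compound (room temperature, PBS with DTT, Tween-20, BSA). No-importin wells as positive control.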
Nrf2 activator = Nrf2 pathway activation | AREc32 ARE-luciferase reporter (MCF7-derived line), luminescence, 24 h | actives 0.31% (n = 410,000) | AID 624171 | Potency, µM (highest dose often 46.1 µM), usual class: activators; note: nearly all actives have a fitted effect of over 65% in size
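For detection, Steady-Glo was added and plates sat 30 min at RT; before that, AREc32_Fluc cells grown overnight in OPTI-MEM/5% FBS had been treated with 23 nL compound for 24 hr at 37 deg C.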
Large screens that a line does not name were inactive. Unless noted, calls come from the whole dose curve; as a rule, active = well fitted curve in the direction sought with a large enough effect; inconclusive = small, poorly fitted or top-dose-only effect, or another doubt; inactive = no such curve, though single readings can be large; an effect the other way counts as inactive or inconclusive.

CC(Sc1ccccc1)C(=O)NCC(c1ccco1)N1CCCCC1 (centres undefined)	none
CC(C)Oc1ncnc2c1[nH]c1ccccc12	Nrf2 inh 8.2µM
COc1ccccc1NS(=O)(=O)c1cccc(-n2c(O)c(C=Nc3ccccc3C(=O)O)c3ccccc3c2=O)c1	Rango release inh inconclusive, Nrf2 inh inconclusive, Rango-impB inh inconclusive
Cc1csc(NC(=O)c2nn(C)c(C)c2[N+](=O)[O-])n1	Nrf2 inh inconclusive
CC(=O)N1CCc2cc(S(=O)(=O)NCCC3=CCCCC3)ccc21	Nrf2 inh 3.7µM
Cc1ccc(NC(=O)CN(C)S(=O)(=O)c2cccc3nsnc23)cc1Cl	Nrf2 inh 18.4µM
Cc1nnsc1NC(=O)OCc1ccc(C(C)(C)C)cc1	Nrf2 inh 10µM
CN(C)c1ccc(/C=C/c2ccncc2)cc1	Rango release inh inconclusive, Rango-impB inh inconclusive
CC(=O)c1ccc(-c2ccc(-c3cc(=O)oc4c(C(C)C)ccc(C)c34)cc2)cc1	Rango release inh inconclusive, Nrf2 inh 23µM
COc1ccc(-c2nc(CNC(=O)NC3CCCCC3)c(C)o2)c(OC)c1	none (no result: Rango release inh, Nrf2 inh, Rango-impB inh)
Cc1ccc(NC(=O)c2ccc(OCc3c(C)noc3C)cc2)cc1C	A549 viability inconclusive, Nrf2 inh 18µM
CCN(CC)C(=O)C1CCCN(c2ncnc3c2c(-c2ccccc2)cn3-c2cccc(C)c2)C1 (centres undefined)	none (no result: Rango release inh, Nrf2 inh, Rango-impB inh)
Cc1ccc(CSc2nc3cccnc3n2Cc2nc(-c3ccccc3F)oc2C)cc1	Nrf2 inh inconclusive (no result: Rango release inh, Rango-impB inh)
COc1cc2c(cc1OC)CN(c1ccc3ccccc3n1)CC2	Rango-impB inh inconclusive
c1ccc(N2CCN(c3nc4ccccc4n4cnnc34)CC2)cc1	Nrf2 inh inconclusive
c1ccc2c(c1)CCN(c1nc3ccccc3n3cnnc13)C2	Nrf2 activator 12.6µM
CCC1CSC(Nc2ccc(C(=O)/C=C/c3cccc(C)c3)cc2)=N1 (centres undefined)	Nrf2 inh 23µM
CCc1ccc(/C=C/C(=O)c2cc(Br)ccc(=O)c2O)cc1	A549 viability inconclusive, Nrf2 inh 7.3µM, Nrf2 activator inconclusive
CCC(=O)N1CCc2cc(S(=O)(=O)CCC(=O)N3CCN(c4ccc(Cl)cc4)CC3)ccc21	Nrf2 inh 16.4µM
COC(=O)c1cc2sc(Cl)cc2n1CC(=O)Nc1cc(C)cc(C)c1	none (no result: Rango release inh, Rango-impB inh)
O=C(Nc1nnc(-c2ccco2)s1)C1CC1	Nrf2 activator 11µM
C(=C\c1ccco1)/c1ccc2ccccc2n1	Nrf2 inh inconclusive, Rango-impB inh inconclusive, Nrf2 activator inconclusive
COc1ccc(-n2ncc3c(=O)n(CC(=O)N4c5ccccc5CC4C)cnc32)cc1 (centres undefined)	A549 viability inconclusive, Nrf2 inh 8.2µM
O=C(CCS(=O)(=O)c1ccccc1)Nc1nc(-c2cccs2)cs1	Nrf2 activator inconclusive
CN(c1ccccc1)S(=O)(=O)c1cccc(NC(=O)CCNC(=O)c2ccc([N+](=O)[O-])cc2)c1	Nrf2 inh inconclusive
O=C1CCCC2=C1C(c1ccc(O)cc1)c1c(ccc3ccccc13)N2 (centres undefined)	none
O=C(COc1ccc(Cl)cc1)c1ccc(O)cc1O	Nrf2 inh 7.3µM
CCn1c(=O)cc(SCC(=O)Nc2ccc(C)c(F)c2)c2ccccc21	Nrf2 inh 23µM (no result: Rango release inh, Rango-impB inh)
CCc1cc(=O)[nH]c(SCc2nc(-c3ccc(C(F)(F)F)cc3)no2)n1	none (no result: Rango release inh, Nrf2 inh, Rango-impB inh)
CC1CCc2c(sc3ncnc(SCC(=O)N(C)C4CCS(=O)(=O)C4)c23)C1 (centres undefined)	Nrf2 inh 16µM
COc1ccc(NS(=O)(=O)c2ccc3oc(SC)nc3c2)cc1	Nrf2 inh 21µM
Cc1ccc2c(c1)C(c1ccc(F)cc1)N(C(=O)c1ccc(S(=O)(=O)N3CCCCC3)cc1)CC(=O)N2 (centres undefined)	none (no result: Rango release inh, Rango-impB inh)
COc1cc(/C=C2/C(=O)NN(c3ccc(C)c(Cl)c3)C2=O)cc([N+](=O)[O-])c1O	none
CC1(C)CC(=O)C2=C(C1)OC1=C(C(=O)CC(C)(C)C1)C2c1ccc(O)c([N+](=O)[O-])c1	none
CC(C)(C)C(=O)NC1CC2CCCC(C1)N2C(=O)Nc1cccc(Cl)c1 (centres undefined)	Rango-impB inh inconclusive
CCSc1nnc(NC(=O)C(C)(C(F)(F)F)C(F)(F)F)s1	A549 viability inconclusive, Nrf2 inh 16µM
COc1ccc(S(=O)(=O)N2CCCCC2)cc1N(C)S(=O)(=O)c1ccccc1	none
CCC1=C(OC(=O)N(CC)CC)N2C(=O)OC(=NCc3ccccc3)[C@]2(C)[C@H]2C1=CC[C@H]1C(=O)NC(=O)[C@H]12	Nrf2 inh 18µM
O=C(Nc1nc(-c2ccccc2)cs1)c1ccccc1NS(=O)(=O)c1ccc(F)cc1	A549 viability inconclusive, Nrf2 inh 6.5µM
NS(=O)(=O)c1ccc(N/N=C/c2cn(-c3ccccc3)nc2-c2cccs2)c([N+](=O)[O-])c1	A549 viability 13µM, Nrf2 inh 10µM
C[C@@H]1CN([C@H](C)CO)C(=O)c2cc(NS(=O)(=O)c3ccc(F)cc3)ccc2O[C@@H]1CN(C)Cc1ccc(Cl)c(Cl)c1	A549 viability 15µM, Nrf2 inh 18µM
CCc1ccc(-c2nc(CSCC(=O)N3CCN(c4ncccn4)CC3)c(C)o2)cc1	Nrf2 inh 21µM
O=C(Nc1ccc(OC(F)(F)F)cc1)C1CCN(S(=O)(=O)c2ccc3[nH]c(=O)ccc3c2)CC1	none (no result: Rango release inh, Nrf2 inh, Rango-impB inh)
O=C(C1=C[C@H](c2ccc(Br)cc2)C[C@H](OCc2ccc(CO)cc2)O1)N1CCN(Cc2ccc3c(c2)OCO3)CC1	Nrf2 inh inconclusive
Cc1ccc(C(C)C)c(OCC(=O)Nc2cc(-c3nc4ccccc4[nH]3)ccc2C)c1	A549 viability 9.2µM, Nrf2 inh 6.5µM (no result: Rango release inh, Rango-impB inh)
COc1ccc(C)cc1NC(=O)Nc1cccc(C(=O)O)c1	none
CCCN(CC1CC1)C(=O)CSc1ncnc2sc(C)c(C)c12	Nrf2 inh inconclusive
O=C(Nc1ccccc1)C1=C[C@@H](c2csc3ccccc23)C[C@@H](OCc2ccc(CO)cc2)O1	Nrf2 inh 16µM
COC(=O)C(Cc1ccc(O)cc1)NC(=O)C(C)NC(=O)c1ccc(C(C)(C)C)cc1 (centres undefined)	none
Cc1cccc(N2CCN(C(=O)c3cc4cc(F)ccc4[nH]3)CC2)c1C	Nrf2 activator 7.08µM
COC(=O)C1=C(C(=O)OC)[C@@H]2N(C)c3ccccc3[C@@]23C[C@@H](C(=O)OC)N(C(=O)c2cc(C)oc2C)C3=N1	Nrf2 inh 18.4µM
Cc1ccc(C)c(CN2C(=O)c3ccccc3S(=O)(=O)c3ccc(C(=O)N4CCN(c5ccccc5F)CC4)cc32)c1	A549 viability inconclusive (no result: Rango release inh, Rango-impB inh)
Cc1ccc(NS(=O)(=O)c2ccc(NC(=O)CN(c3cc([N+](=O)[O-])ccc3C)S(C)(=O)=O)cc2)c(C)c1	A549 viability inconclusive, Nrf2 inh 9.2µM

From PubChem BioAssay
